Structures are written as SMILES. Inconclusive results are not listed. A call without a number means that no potency is given here. Unmarked numbers belong to inactive results. Active and inactive are the calls of the source. The call rests on the fitted dose curve; in most records, active means well fitted cell-killing curve with a large enough effect in the repeat runs; inconclusive means weak or mixed curves, or effect the other way; inactive means flat fitted curve, though single readings scatter.

This experiment in a line: cAMP Responsive Elements (CRE) small molecule agonists, cell-based qHTS assay: qHTS cell viability counter screen (AID 2060914). Further: nearly all actives have a fitted effect of over 50% in size. Particulars: CRE-bla HEK293T viability, CellTiter-Glo luminescence, 5 h; series mostly up to 92.4 µM. The source says: National Center for Advancing Translational Sciences [NCATS]
Division of Preclinical Innovation [DPI]
U.S. Environmental Protection Agency [EPA]
National Institutes of Environmental Health Sciences [NIEHS]
National Toxicology Program [NTP]
U.S. Food and Drug Administration [FDA]
CREB (cyclic-AMP Responsive Element Binding Protein) is a cellular transcription factor. It binds to certain DNA sequences called cAMP Responsive Elements (CRE) and regulates the transcription of the genes. […] This cell line can be used to find agonists/antagonists of the cyclic AMP signaling pathway. The activation of the report gene under culture conditions can be detected by fluorescence intensity. This cell line has been used to screen the Tox21 10K compound library to identify agonists that induce oxidative stress. The cytotoxicity of the Tox21 compound library against the CRE-bla cell line was tested in parallel by measuring the cell viability using CellTiter-Glo assay (Promega, Madison, WI) in the same wells.
Tox21 Assay Protocol Summary:
CRE-bla Hek 293T cells were suspended in assay medium (DMEM containing 10% dialyzed FBS, 0.1 mM NEAA, 1 mM sodium pyruvate and 25 mM HEPES) and dispensed at 2,000 cells/5 uL /well into 1536-well black wall/clear bottom plates using a Multidrop Combi (ThermoFisher Scientific, Waltham, MA) dispenser. After the assay plates were incubated at 37 C/5% CO2 for 18 hrs, 23 nL of compounds dissolved in DMSO, positive controls or DMSO only was transferred to the assay plate by a pintool workstation (Kalypsys, San Diego, CA). After the plates were incubated at 37 C/5% CO2 for 3 hrs, 1 uL of LiveBLAzer B/G FRET substrate (Invitrogen, Carlsbad, CA) was added to each well using Bioraptr Flying Reagent Dispenser (FRD, Aurora Discovery, San Diego, CA). The plates were incubated at room temperature for 2 h, then fluorescence intensities were measured using an Envision plate reader (PerkinElmer, Shelton, CT) at Excitation 405nm, Emission 460nm and 530nm. The % activity was determined from the ratio of 460nm/530nm. For cell viability readout that measures cytotoxicity, 4 uL /well of CellTiter-Glo reagent was added into the assay plates using Bioraptr FRD. After 30 min incubation at room temperature, the luminescence intensity in the assay plates was measured using a ViewLux (PerkinElmer, Shelton, CT) plate reader.
Turning to `Clc1cc(Cl)nc(Cl)n1`, the Potency entry is “inactive”. On to `OC[C@H]1O[C@@H](O[C@H]2[C@H](O)[C@@H](O)[C@H](O)O[C@@H]2CO)[C@H](O)[C@@H](O)[C@H]1O`, for which the Potency entry was “inactive”.

As for `CC(C)C(O)C(C)(C)CO` (stereo not given), the Potency entry is “inactive”.

Take `COP(=O)(OC)OC(c1ccc(Cl)cc1)P(=O)(OC)OC` (stereo not given): the Potency result was “inactive”. Still for that read-out and setting: for `Cc1ccc(C(C)C)c(O)c1` the value was “inactive”. For the molecule `CO[Si](C)(OC)OC`, the Potency entry was “inactive”. On the same count and under the same terms, for `CC1=C(O)C(=O)C(C)O1` (stereo not given) the value was “inactive”. As for `CCCC/C=C/C=C\C=O`, the Potency result was “inactive”. In the case of `COc1ccc(C2C(=O)c3ccccc3C2=O)cc1`, the Potency entry was “inactive”. As for `CC1CNCC(C)O1` (stereo not given), the Potency entry was “inactive”.

For `CCCCCCCCS(=O)C(C)Cc1ccc2c(c1)OCO2` (stereo not given), the Potency result was “inactive”. As for `CC[C@]12CCCN3CCc4c(n(c5ccccc45)C(=O)C1)[C@@H]32`, the Potency entry was “inactive”. On the same count and under the same terms, then `C[N+](C)(C)CC(O)CCl` (stereo not given), with “inactive”; and `CCCCCCCCCCCCC(=O)O`, with “inactive”.

With `Clc1cc(Cl)cc(Cl)c1`, the Potency result is “inactive”. Turning to `CCC(=O)/C=C/C1C(C)=CCCC1(C)C` (stereo not given), the Potency entry is “inactive”. Take `C[N+]12CCC(CC1)C(OC(=O)C(O)(c1ccccc1)c1ccccc1)C2` (stereo not given): the Potency result is “inactive”. `C/C=C/C(=O)O`: the Potency entry is “inactive”. With `Cc1nc(-c2ccc(OCC(C)C)c(C#N)c2)sc1C(=O)O`, the Potency entry was “inactive”. In the case of `NC(Cc1ccc(F)cc1)C(=O)O` (stereo not given), the activity change, negative = cytotoxicity was 0.316% [at 8.39 µM]. For `COc1cc(OC)nc(NC(=O)NS(=O)(=O)Nc2ccccc2C(=O)N(C)C)n1`, the Potency result is “inactive”. `CC(C)(O)c1ccccc1CC[C@@H](SCC1(CC(=O)O)CC1)c1cccc(/C=C/c2ccc3ccc(Cl)cc3n2)c1`: the Potency result was “inactive”. On the same count and under the same terms, for `O=C(O)CNC(=O)c1ccccc1I` the value was “inactive”; for `CCCCCCCCCCCCOC(=O)c1ccc(O)cc1`, “inactive”.

As for `CO[C@H]1C=CO[C@@]2(C)Oc3c(C)c(O)c4c(O)c(cc(O)c4c3C2=O)NC(=O)/C(C)=C\C=C/[C@H](C)[C@H](O)[C@@H](C)[C@@H](O)[C@@H](C)[C@H](OC(C)=O)[C@@H]1C`, the Potency result is “inactive”.

Regarding `C=CCCCCCCCCO`, the Potency entry was “inactive”.

Take `COC(=O)Cc1cccc2ccccc12`: the Potency result is “inactive”. For `CC/C=C\CCOC(C)=O`, the Potency result was “inactive”. Regarding `CCc1ccc(C)cc1`, the Potency result is “inactive”. The same measure, in the same setting: then `Cc1c(C(N)=O)cc([N+](=O)[O-])cc1[N+](=O)[O-]`, with “inactive”; and `C1N2CN3CN1CN(C2)C3`, with “inactive”; and `Cc1c(O)cccc1O`, with “inactive”. In the case of `CCCCCCCCN`, the Potency result was “inactive”. Consider `CC(C)(Sc1cc(C(C)(C)C)c(O)c(C(C)(C)C)c1)Sc1cc(C(C)(C)C)c(O)c(C(C)(C)C)c1`, for which the Potency result is “inactive”.

In the case of `Cc1ccsc1/C=C/C1=NCCCN1C`, the Potency result was “inactive”.

In the case of `O=[N+]([O-])c1ccccc1CCO`, the Potency result was “inactive”. On the same count and under the same terms, for `O=C(O)Cc1c(Cl)ccc(Cl)c1Cl` the value was “inactive”; for `CC(CO)CO`, “inactive”.

With `CC(=O)Oc1ccc(C)cc1`, the Potency entry was “inactive”. Regarding `CC(C)(C)NC[C@H](O)COc1nsnc1N1CCOCC1`, the Potency result was “inactive”.

Source of the values: PubChem BioAssay (Tox21).
